In PubChem BioAssay (NCATS) one finds Potency and activity change, negative = inhibition data, which are given here for 19 molecules.

Each structure is given as a SMILES string. Inconclusive results are not listed. Entries that show only a call come without a potency. Calls of active or inactive are those of the source. Calls come from the whole dose curve.

Sequence of Nucleoprotein (Lymphocytic choriomeningitis virus (strain Armstrong)) (P09992 whole entry, looked up): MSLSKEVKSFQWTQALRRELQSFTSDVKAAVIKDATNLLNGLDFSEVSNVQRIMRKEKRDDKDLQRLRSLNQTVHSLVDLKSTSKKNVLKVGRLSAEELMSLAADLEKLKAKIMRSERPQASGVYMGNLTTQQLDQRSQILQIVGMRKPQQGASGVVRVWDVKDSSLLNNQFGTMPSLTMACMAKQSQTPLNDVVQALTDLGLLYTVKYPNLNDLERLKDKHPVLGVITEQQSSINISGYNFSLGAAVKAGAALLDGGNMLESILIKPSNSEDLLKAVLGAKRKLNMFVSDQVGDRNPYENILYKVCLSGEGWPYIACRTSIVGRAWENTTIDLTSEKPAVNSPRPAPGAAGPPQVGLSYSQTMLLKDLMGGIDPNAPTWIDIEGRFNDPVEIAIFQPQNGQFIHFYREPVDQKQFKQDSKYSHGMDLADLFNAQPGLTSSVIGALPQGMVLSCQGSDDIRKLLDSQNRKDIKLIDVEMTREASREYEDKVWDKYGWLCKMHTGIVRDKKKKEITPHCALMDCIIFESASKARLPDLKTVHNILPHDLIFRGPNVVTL

The experiment concerns the target Nucleoprotein (Lymphocytic choriomeningitis virus (strain Armstrong)) (UniProt P09992). The experiment can be described thus: qHTS for Inhibitors of the Functional Ribonucleoprotein Complex (vRNP) of Lymphocytic Choriomeningitis Arenaviruses (LCMV): LCMV Primary Screen - GLuc reporter signal (AID 1347086). Note: nearly all actives have a fitted effect of over 70% in size. The settings on record: LCMV minigenome vRNP cell assay, Gaussia luciferase reporter; series mostly up to 57.5 µM. In general terms: Quantitative high-throughput screening tests each substance at several concentrations.
On to `COc1ccc(-c2cnc(-c3cccnc3)o2)cc1`, for which the Potency entry was “inactive”.

As for `CC1OCCC1=O` (centres undefined), the Potency result is “inactive”.

As to `CC[C@H]1O[C@]2(CC[C@@H]1C)C[C@@H]1C[C@@H](C/C=C(\C)C[C@@H](C)/C=C/C=C3\CO[C@@H]4[C@H](O)C(C)=C[C@@H](C(=O)O1)[C@]34O)O2`, the Potency result is “inactive”.

On to `CCOc1ccc(O)cc1`, for which the Potency result is “inactive”.

As for `O=C(NCCCCNCCCNC(=O)c1ccccc1)c1ccccc1`, the Potency result was “inactive”.

With `Cn1cc(C=C2C(=O)Nc3cccnc32)c2ccccc21`, the Potency entry is “inactive”.

Take `O=c1c2ccccc2nc2n1CCC2`: the Potency result was “inactive”.

With `O=C(O)[C@H]1NC[C@H]2C[C@H]21`, the Potency entry is “inactive”.

For the molecule `COC(=O)c1cc(O)cc(OC)c1C(=O)c1c(O)cc(C)cc1O`, the Potency result is “inactive”.

`COC1C(O)C(CO)OC1n1cnc2c(=O)[nH]c(N)nc21` (centres undefined): the Potency result is “inactive”.

As for `COC1C(O)C(O)C(O)C(O)C1O` (centres undefined), the Potency result was “inactive”.

Take `NC1=N[C@H](O)[C@H]2C3O[C@]4(O)O[C@H](C(O)[C@@]2(N1)[C@@H]4O)C3(O)CO` (some centres undefined): the Potency result is “inactive”.

With `C=CC(C)(CCC=C(C)C)OC(=O)c1ccccc1` (centres undefined), the Potency result is “inactive”.

For `CCCC(=O)OC/C=C(\C)CCC=C(C)C`, the Potency entry was “inactive”.

Regarding `CC1(C)CCc2c([nH]c3ccccc3c2=O)O1`, the Potency result is “inactive”.

`CCCCC/C=C\C/C=C\C/C=C\C=C\C(O)CCCC(=O)O` (centres undefined): the activity change, negative = inhibition is -6.07% [at 0.757 µM] (inactive).

As for `COc1c2ccoc2c(OC[C@@H](OC(C)=O)C(C)(C)O)c2oc(=O)ccc12`, the Potency result was “inactive”.

With `O=C1C[C@@H](c2ccc(O)c(O)c2)Oc2c1ccc(O[C@@H]1O[C@H](CO)[C@@H](O)[C@H](O)[C@H]1O)c2O`, the Potency result was “inactive”.

Take `C=CCCCCCCCCCCCC(O)CC(O)COC(C)=O` (centres undefined): the Potency result was “inactive”.
